In PubChem BioAssay (Tox21):
Values joined by “and” are separate entries in the source; they are usually repeats but may differ in a detail not shown here. Equal values may be shown once. Records with an inconclusive call do not appear. A call without a number means that no potency is given here. The source holds several records for some structures; these can differ, active in one and inactive in another. Active and inactive are the calls of the source. Unless noted, calls come from the whole dose curve.

Key:
[1] = qHTS assay to identify small molecule agonists of the peroxisome proliferator-activated receptor delta (PPARd) signaling pathway - cell viability counter screen (AID 743211; active = well fitted curve in the direction sought with a large enough effect in the repeat runs; an effect the other way counts as inactive or inconclusive; note: nearly all actives have a fitted effect of over 55% in size; note: potency is the fitted concentration of half-maximal effect)
In short: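 PPARd-bla HEK293H cells (UAS-beta-lactamase reporter) were treated with compounds for 17 h at 37 C. Viability was then read in the same wells by CellTiter-Glo luminescence after 30 min at room temperature.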

[2] = molecular target: Peroxisome proliferator-activated receptor delta (Homo sapiens) (UniProt Q03181); experiment: qHTS assay to identify small molecule agonists of the peroxisome proliferator-activated receptor delta (PPARd) signaling pathway (AID 743212)
Peroxisome proliferator-activated receptor delta (Homo sapiens), sequence (Q03181 whole entry, looked up): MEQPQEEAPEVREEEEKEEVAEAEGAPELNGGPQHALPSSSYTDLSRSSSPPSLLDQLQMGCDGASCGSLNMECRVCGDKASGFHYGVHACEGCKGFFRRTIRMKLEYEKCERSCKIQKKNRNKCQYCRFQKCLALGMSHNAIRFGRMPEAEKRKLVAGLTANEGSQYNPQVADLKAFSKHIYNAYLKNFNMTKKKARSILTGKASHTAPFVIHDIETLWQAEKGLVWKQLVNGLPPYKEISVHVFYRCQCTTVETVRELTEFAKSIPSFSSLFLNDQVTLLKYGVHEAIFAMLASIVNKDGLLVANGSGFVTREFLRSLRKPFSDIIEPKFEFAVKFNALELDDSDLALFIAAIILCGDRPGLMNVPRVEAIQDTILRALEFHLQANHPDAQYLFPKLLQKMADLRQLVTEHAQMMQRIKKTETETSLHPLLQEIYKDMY
In short: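 Beta-lactamase reporter read by fluorescence (LiveBLAzer B/G FRET, 2 h, room temperature). Test agents, in DMSO, incubated at 37 C with PPARd-bla HEK293H cells.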

[3] = molecular target: Peroxisome proliferator-activated receptor delta (Homo sapiens) (UniProt Q03181); experiment: qHTS assay to identify small molecule antagonists of the peroxisome proliferator-activated receptor delta (PPARd) signaling pathway (AID 743215; active = well fitted inhibition curve with a large enough effect in the signal ratio in the repeat runs, not every such curve was filed as active; the % refers to the signal ratio;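 note: cells stimulated with agonist L165041 at 300 nM final during compound exposure; series mostly up to about 62 µM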)
In short: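 Fluorescence from cleaved LiveBLAzer B/G FRET substrate (2 h, room temperature) reports PPARd-driven beta-lactamase in HEK293H UAS-bla cells. Cells had been treated 17 h at 37 C with compound plus 300 nM final L165041.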

[4] = molecular target: Bile acid receptor (Homo sapiens) (UniProt Q96RI1); experiment: qHTS assay to identify small molecule antagonists of the farnesoid-X-receptor (FXR) signaling pathway (AID 743217; active = well fitted inhibition curve with a large enough effect in the signal ratio in the repeat runs, not every such curve was filed as active; the % refers to the signal ratio)
Bile acid receptor (Homo sapiens), sequence (Q96RI1 whole entry, looked up): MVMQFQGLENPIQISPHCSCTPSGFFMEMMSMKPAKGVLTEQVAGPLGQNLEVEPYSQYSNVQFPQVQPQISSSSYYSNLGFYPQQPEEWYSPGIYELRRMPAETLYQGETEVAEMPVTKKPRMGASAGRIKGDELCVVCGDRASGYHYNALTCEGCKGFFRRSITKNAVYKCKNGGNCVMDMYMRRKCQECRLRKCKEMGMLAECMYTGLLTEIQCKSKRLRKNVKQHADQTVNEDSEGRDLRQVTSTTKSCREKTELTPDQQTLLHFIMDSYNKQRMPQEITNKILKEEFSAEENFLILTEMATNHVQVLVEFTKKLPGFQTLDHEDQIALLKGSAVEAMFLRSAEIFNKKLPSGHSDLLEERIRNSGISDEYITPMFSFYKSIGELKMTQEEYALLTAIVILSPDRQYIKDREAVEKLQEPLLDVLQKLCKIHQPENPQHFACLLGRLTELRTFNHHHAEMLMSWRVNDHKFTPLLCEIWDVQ
In short: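 FRET fluorescence after 2 h room-temperature LiveBLAzer loading gives the readout. Prior step: FXR-bla HEK 293T cells, seeded and incubated 5 h, received test compounds plus 50 uM final CDCA for 16 h at 37 °C.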

[5] = molecular target: Bile acid receptor (Homo sapiens) (UniProt Q96RI1); experiment: qHTS assay to identify small molecule agonists of the farnesoid-X-receptor (FXR) signaling pathway (AID 743220; active = well fitted activation curve with a large enough effect in the signal ratio in the repeat runs, not every such curve was filed as active; the % refers to the signal ratio)
In short: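 FXR-UAS-bla HEK 293T cells carrying a UAS-driven beta-lactamase reporter were plated for 5 h at 37C/5% CO2, then exposed to DMSO-dissolved Tox21 10K compounds for 16 h at 37C. A LiveBLAzer B/G FRET substrate was loaded for 2 h at room temperature before fluorescence reading.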

[6] = qHTS assay to identify small molecule antagonists of the farnesoid-X-receptor (FXR) signaling pathway - cell viability counter screen (AID 743221; active = well fitted cell-killing curve with a large enough effect in the repeat runs, not every such curve was filed as active; note: nearly all actives have a fitted effect of over 50% in size; note: potency is the fitted concentration of half-maximal effect)
In short: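 FXR-UAS-bla HEK 293T cells were treated with test compounds plus chenodeoxycholic acid (50 uM final) for 16 h at 37 C. Cell viability in the same wells was then read as CellTiter-Glo luminescence after 30 min at room temperature.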

[7] = qHTS assay to identify small molecule agonists of the vitamin D receptor (VDR) signaling pathway - cell viability counter screen (AID 743224; active = well fitted curve in the direction sought with a large enough effect in the repeat runs; an effect the other way counts as inactive or inconclusive; note: nearly all actives have a fitted effect of over 50% in size; note: potency is the fitted concentration of half-maximal effect)
In short: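 In parallel with the bla FRET readout, cytotoxicity toward VDR-bla cells after 16 h compound exposure was assessed by CellTiter-Glo, with luminescence recorded after a 30 min room-temperature incubation.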

[8] = qHTS assay to identify small molecule antagonists of the vitamin D receptor (VDR) signaling pathway - cell viability counter screen (AID 743225; active = well fitted curve in the direction sought with a large enough effect in the repeat runs; an effect the other way counts as inactive or inconclusive; note: nearly all actives have a fitted effect of over 50% in size; note: potency is the fitted concentration of half-maximal effect)
In short: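 VDR-bla HEK 293T cells, 4 h pre-incubation at 37C, then compound plus 1-alpha,25-dihydroxyvitamin D3 (3 nM final) for 16 h. After the beta-lactamase FRET read, CellTiter-Glo was added to the same wells; luminescence after 30 min at room temperature.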

[9] = qHTS assay to identify small molecule agonists of the NFkB signaling pathway - cell viability counter screen (AID 1159515); note: nearly all actives have a fitted effect of over 55% in size; note: potency is the fitted concentration of half-maximal effect
In short: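 Plate 2,000 NFkB-bla ME-180 cells/well; incubate overnight. Add compounds, 5 hr at 37 C. Add FRET substrate, 1.5 hr RT. Add CellTiter-Glo, 30 min RT; read luminescence.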

[10] = qHTS assay to identify small molecule agonists of the endoplasmic reticulum stress response signaling pathway (AID 1159516; active = well fitted activation curve with a large enough effect in the signal ratio in the repeat runs, not every such curve was filed as active; the % refers to the signal ratio)
In short: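 Beta-lactamase expression from the ER stress response element in HeLa reporter cells is quantified with the LiveBLAzer B/G FRET substrate, read at 405 nm excitation after 2 hr at room temperature, following 5 hr compound treatment at 37 C.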

[11] = qHTS assay to identify small molecule agonists of the endoplasmic reticulum stress response signaling pathway - cell viability counter screen (AID 1159517); note: nearly all actives have a fitted effect of over 50% in size; note: potency is the fitted concentration of half-maximal effect
In short: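 Cytotoxicity of test compounds toward ESRE-bla HeLa cells was assessed after 5 hr exposure. The luminescent CellTiter-Glo signal was measured 30 min after reagent addition.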

[12] = qHTS assay to identify small molecule antagonists of the retinoid-related orphan receptor gamma (ROR-gamma) signaling pathway - cell viability counter screen (AID 1159520; active = well fitted curve in the direction sought with a large enough effect in the repeat runs; an effect the other way counts as inactive or inconclusive; note: nearly all actives have a fitted effect of over 50% in size; note: potency is the fitted concentration of half-maximal effect)
In short: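 Tet-on ROR gamma CHO cells (1,000/well) were plated 4 hr, given compounds in DMSO for 2 hr at 37 C, then induced with 1 uM final doxycycline for 16 hr. Viability was read as ATP by CellTiter-Glo luminescence after 30 min.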

[13] = molecular target: Nuclear receptor ROR-gamma (Homo sapiens) (UniProt P51449); experiment: qHTS assay to identify small molecule antagonists of the retinoid-related orphan receptor gamma (ROR-gamma) signaling pathway (AID 1159521; active = well fitted curve in the direction sought with a large enough effect in the repeat runs; an effect the other way counts as inactive or inconclusive; note: nearly all actives have a fitted effect of over 50% in size; note: potency is the fitted concentration of half-maximal effect)
In short: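 Tet-on RORγ CHO cells carrying a ROR response element–luciferase reporter were pretreated with compounds for 2 h, then induced with 1 uM (final) doxycycline hyclate for 16 h at 37 C. Antagonism was read as decreased ONE-Glo luminescence.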

[14] = qHTS assay to identify small molecule agonists of the AP-1 signaling pathway - cell viability counter screen (AID 1159525); note: nearly all actives have a fitted effect of over 55% in size; note: potency is the fitted concentration of half-maximal effect
In short: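 Each titration point was normalised to DMSO and tetra n-octyl ammonium bromide controls. The read was Cell Titer Glo luminescence after 30 min at RT, following 5 h compound exposure of ME-180 AP-1-bla cells at 37 °C.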

[15] = qHTS assay to identify small molecule agonists of the AP-1 signaling pathway (AID 1159526)
[16] = qHTS assay to identify small molecule agonists of the farnesoid-X-receptor (FXR) signaling pathway - cell viability counter screen (AID 743218; active = well fitted curve in the direction sought with a large enough effect in the repeat runs; an effect the other way counts as inactive or inconclusive; note: nearly all actives have a fitted effect of over 45% in size; note: potency is the fitted concentration of half-maximal effect)
In short: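 Readout: CellTiter-Glo luminescence, 30 min RT, multiplexed after the FXR-bla FRET reading. HEK 293T FXR-UAS-bla cells received compound 5 h post-plating and were incubated 16 h at 37 C.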

[17] = molecular target: Vitamin D3 receptor (Homo sapiens) (UniProt P11473); experiment: qHTS assay to identify small molecule antagonists of the vitamin D receptor (VDR) signaling pathway (AID 743223; active = well fitted inhibition curve with a large enough effect in the signal ratio in the repeat runs, not every such curve was filed as active; the % refers to the signal ratio; note: potency is the fitted concentration of half-maximal effect)
Vitamin D3 receptor (Homo sapiens), sequence (P11473 whole entry, looked up): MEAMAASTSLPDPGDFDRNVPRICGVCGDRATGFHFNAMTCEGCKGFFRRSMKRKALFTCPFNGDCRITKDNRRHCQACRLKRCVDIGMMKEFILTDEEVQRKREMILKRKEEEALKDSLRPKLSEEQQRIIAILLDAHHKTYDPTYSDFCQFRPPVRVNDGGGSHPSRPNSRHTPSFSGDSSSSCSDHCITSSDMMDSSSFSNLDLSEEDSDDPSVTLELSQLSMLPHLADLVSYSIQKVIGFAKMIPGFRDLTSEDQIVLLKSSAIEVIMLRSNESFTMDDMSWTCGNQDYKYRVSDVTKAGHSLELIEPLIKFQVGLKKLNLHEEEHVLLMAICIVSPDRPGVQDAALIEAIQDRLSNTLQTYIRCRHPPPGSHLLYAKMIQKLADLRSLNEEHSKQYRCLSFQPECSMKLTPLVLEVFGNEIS
In short: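 VDR-bla cells were plated, incubated 4 h at 37C, then given compound and 1alpha,25-dihydroxyvitamin D3 (3 nM final). After 16 h at 37C, LiveBLAzer B/G FRET substrate was added for 2 h at room temperature and fluorescence read.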

[18] = qHTS assay to identify small molecule antagonists of the peroxisome proliferator-activated receptor delta (PPARd) signaling pathway - cell viability counter screen (AID 743213; active = well fitted curve in the direction sought with a large enough effect in the repeat runs; an effect the other way counts as inactive or inconclusive; note: nearly all actives have a fitted effect of over 50% in size; note: potency is the fitted concentration of half-maximal effect)
In short: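 HEK293H PPARd UAS-bla cells, 5 h pre-incubation, compound + L165041 300 nM final, 17 h 37 C; B/G FRET substrate 2 h RT; then CellTiter-Glo 30 min RT, luminescence.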

[19] = molecular target: Vitamin D3 receptor (Homo sapiens) (UniProt P11473); experiment: qHTS assay to identify small molecule agonists of the vitamin D receptor (VDR) signaling pathway (AID 743222)
In short: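 Following 4 h attachment at 37C, VDR-bla cells (2,000 per well) received DMSO-dissolved compounds or controls. After 16 h incubation, LiveBLAzer B/G FRET substrate was added and fluorescence read 2 h later at room temperature.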

[20] = molecular target: Retinoic acid receptor RXR-alpha (Homo sapiens) (UniProt P19793); experiment: qHTS assay to identify small molecule agonists of the RXR signaling pathway (AID 1159527); note: nearly all actives have a fitted effect of over 35% in size
Retinoic acid receptor RXR-alpha (Homo sapiens), sequence (P19793 whole entry, looked up): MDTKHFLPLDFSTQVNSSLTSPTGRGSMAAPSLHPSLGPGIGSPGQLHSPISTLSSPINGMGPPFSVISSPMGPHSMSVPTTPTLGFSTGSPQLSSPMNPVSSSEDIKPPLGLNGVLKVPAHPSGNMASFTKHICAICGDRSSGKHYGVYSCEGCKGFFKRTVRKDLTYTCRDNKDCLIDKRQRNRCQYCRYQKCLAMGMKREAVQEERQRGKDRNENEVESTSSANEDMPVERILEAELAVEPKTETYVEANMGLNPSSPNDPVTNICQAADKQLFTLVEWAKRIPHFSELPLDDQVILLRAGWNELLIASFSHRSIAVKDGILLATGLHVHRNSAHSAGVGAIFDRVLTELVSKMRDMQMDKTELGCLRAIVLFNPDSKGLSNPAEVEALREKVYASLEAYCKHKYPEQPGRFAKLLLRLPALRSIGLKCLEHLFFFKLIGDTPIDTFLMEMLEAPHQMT
In short: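 GeneBLAzer RXR-alpha-UAS-bla HEK 293T cells in medium with 2% charcoal-stripped FBS, pre-incubated 5 hr at 37 C, then exposed to compounds 16 hr. Beta-lactamase reporter read by FRET substrate, 2 hr room temperature, 460/530 nm emission.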

Row | Structure (SMILES) | Potency [1] | Potency [2] | Potency [3] | Potency [4] | Potency [5] | Potency [6] | Potency [7] | Potency [8] | Potency [9] | Potency [10] | Potency [11] | Potency [12] | Potency [13] | Potency [14] | outcome [15] | Potency [16] | Potency [17] | Potency [18] | outcome [19] | Potency [20]
1 | CCN(CC)C(=O)C(C)Oc1cccc2ccccc12 (stereo not drawn) | inactive | inactive | inactive | inactive | inactive | inactive | inactive | inactive | inactive | inactive | inactive | inactive | inactive | inactive | inactive |  |  |  |  | 
2 | CCCCC(C#N)(Cn1cncn1)c1ccc(Cl)cc1 (stereo not drawn) | inactive | inactive | inactive |  |  | inactive | inactive | inactive | inactive | inactive | inactive | inactive |  | inactive | inactive | inactive |  |  |  | 
3 | CC(C)(c1ccccc1)c1ccc(O)c(C(C)(C)c2ccccc2)c1 | 21.7 µM (active) and 19.5 µM (active) |  |  |  |  |  | 19.3 µM (active) and 15.5 µM (active) | 30.6 µM (active) and 17.4 µM (active) | 21.7 µM (active) and 21.9 µM (active) |  | 27.3 µM (active) and 27.5 µM (active) | 48.1 µM (active) and 30.6 µM (active) | 19.2 µM (active) and 27.3 µM (active) | 12.2 µM (active) and 21.9 µM (active) |  | 54.9 µM (active) | 43.6 µM (active) |  |  | 
4 | CC(C)Nc1ccc(Nc2ccccc2)cc1 |  | inactive |  |  | inactive |  | 43.5 µM (active) and 43.6 µM (active) | 43.6 µM (active) | inactive | inactive | inactive |  | 38.4 µM (active) and 54.5 µM (active) | 43.5 µM (active) and 54.9 µM (active) |  |  |  | 43.6 µM (active) |  | 
5 | O=[N+]([O-])c1ccc(Nc2ccccc2)cc1 | inactive and 49 µM (active) |  |  |  |  |  | inactive | inactive and 49 µM (active) | inactive and 43.6 µM (active) | inactive | inactive and 54.9 µM (active) | inactive |  | inactive | inactive |  |  | inactive | inactive | 
6 | N#Cc1c(Cl)c(Cl)c(Cl)c(C#N)c1Cl | 6.79 µM (active) and 6.92 µM (active) |  |  |  |  | 24.1 µM (active) and 21.9 µM (active) | 1.91 µM (active) and 1.95 µM (active) | 6.79 µM (active) and 8.71 µM (active) | inactive |  | 5.39 µM (active) and 5.49 µM (active) | 1.51 µM (active) and 864 nM (active) | 1.9 µM (active) and 1.22 µM (active) | 7.76 µM (active) |  | 21.5 µM (active) and 15.5 µM (active) |  | 15.2 µM (active) and 5.49 µM (active) | inactive | 
7 | CCOP(=S)(OCC)SCSC(C)(C)C | inactive | inactive | inactive |  |  |  | inactive | inactive | inactive | inactive | inactive | inactive |  | inactive | inactive | inactive | inactive | inactive | inactive | inactive
8 | N#Cc1nn(-c2c(Cl)cc(C(F)(F)F)cc2Cl)c(N)c1S(=O)C(F)(F)F (stereo not drawn) | 22 µM (active) and inactive | inactive |  |  | inactive |  | 24.7 µM (active) and inactive |  | inactive | inactive | inactive | inactive | 7.74 µM (active) and 16.8 µM (active) | inactive | inactive |  | inactive |  | inactive | 
9 | CCCCCCCCCC(CC)c1ccc(S(=O)(=O)O)cc1 (stereo not drawn) |  |  |  |  |  |  |  |  | 48.9 µM (active) and 21.3 µM (active) |  | inactive and 21.3 µM (active) and 21.9 µM (active) | inactive |  | 49.5 µM (active) [middle of 4 runs] |  |  |  |  |  | 
10 | CC(C)COC(=O)c1ccccc1C(=O)OCC(C)C | inactive |  |  | inactive | inactive | inactive | inactive | inactive | inactive | inactive | inactive | inactive | inactive | inactive |  |  |  |  |  | inactive
11 | CC(C)(O)C(=O)Nc1ccc([N+](=O)[O-])c(C(F)(F)F)c1 | inactive |  |  |  |  |  | inactive | inactive | inactive | inactive | inactive | inactive | 19.7 µM (active) | inactive | inactive | inactive |  | inactive | inactive | 
12 | CCC(=O)Nc1ccc(Cl)c(Cl)c1 | inactive |  |  |  |  |  | inactive | inactive | inactive | inactive | inactive | inactive |  | inactive | inactive |  | inactive | inactive | inactive | inactive
13 | CC(C)Nc1nc(Cl)nc(NC(C)C)n1 | inactive | inactive | inactive |  |  |  | inactive | inactive | inactive | inactive | inactive | inactive |  | inactive | inactive | inactive | inactive |  | inactive | inactive
